Source: PubChem BioAssay (National Center for Advancing Translational Sciences (NCATS))
Most compounds without a hit are left out; they make up all but 9.2% or so of the library.
ELG1 genotoxic: genotoxicity induction in ELG1-luciferase HEK293T cells; AID 504466; Potency, µM (series often up to 46 µM), inactives show at the highest dose activity change, positive = activation, actives largely listed as activators; actives 1.3% (n = 330,000); HEK293T ELG1-luciferase reporter, luminescence, 16 h; further: % of control where 0% means no effect; nearly all actives have a fitted effect of over 60% in size
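DMSO vehicle served as control against compound-treated ELG1-luciferase HEK293T cells; exposure lasted 16 hr at 37 °C and 5% CO2, followed by ONE-Glo luminescence detection after 30 min.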
ELG1 DNA repair: blocks ELG1-dependent DNA repair in HEK293T cells; AID 504467; actives 2.3% (n = 330,000); Potency, µM (titrated, usually from 46.1 µM), for inactives: top-dose activity change, negative = inhibition, hits mostly inhibitors; HEK293T ELG1-luciferase reporter, luminescence, 16 h; DNA damage induced by 5-fluorouridine; further: on the % scale 0 is the no-effect control and ±100 the full control effect; nearly all actives have a fitted effect of over 55% in size
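Luminescence from the luciferase reporter, measured 30 min after ONE-Glo reagent at room temperature, was the read-out. Beforehand, 2,000 cells per well were exposed for 16 hr at 37 °C to 5-fluorouridine together with compound or vehicle.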
SMN2 splice enh: SMN2 splice variant enhancement; Potency, µM (doses to about 46.1 µM), inactives show top-dose activity change, positive = activation, hits mostly activators; HEK293 SMN2-luciferase splicing reporter, luminescence, 30-36 h; actives 2.8% (n = 210,000); further: % of control where 0% means no effect; nearly all actives have a fitted effect of over 55% in size
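HEK293 cells carry an SMN2 […]–luciferase reporter in which exon 7 inclusion puts luciferase in frame. Cells were plated 10-12 h before compound addition, then incubated 30-36 h at 37C. ONE-Glo luminescence was read; sodium butyrate at 4.5 mM final served as control.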
FLuc counter: counter-screen for miR-21 project: firefly luciferase inhibitors or activators | purified FLuc, Km substrates, luminescence inhibition | actives 6.9% (n = 360,000) | P08659 | Potency, µM (doses to about 57.5 µM), for the others: at the top dose activity change, negative = inhibition, usual class: inhibitors;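 further: plate controls were vehicle for no effect and reference inhibitor for full effect; nearly all actives have a fitted effect of over 55% in size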
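Purified P. pyralis luciferase, 10 nM final, with Km-level 10 uM D-luciferin and 10 uM ATP in 50 mM Tris acetate pH 7.5, 10 mM Mg acetate, 0.01% Tween-20, 0.05% BSA; 6-point qHTS titration about 60 µM downward; luminescence read.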
Rab9 prom act: Rab9 promoter activation. Huh7 Rab9 promoter-luciferase reporter, luminescence, 24 h. Potency, µM (highest dose often 9.22 µM), for the others: at the highest dose activation, negative = inhibition, hits mostly activators. actives 2.8% (n = 320,000); further: % of control where 0% means no effect; nearly all actives have a fitted effect of over 60% in size
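Stable Rab9-luc Huh7, 1500 cells/well, 2 h settle; cmpd in DMSO, 24 h, 37 °C/5% CO2; luciferase reagent 10 min RT; luminescence.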
NPC1 promoter act: NPC1 promoter activation; Huh7 NPC1 promoter luciferase reporter, 24 h; Potency, µM (top dose mostly 9.22 µM), for inactives: at the top dose activation, actives largely listed as activators; actives 2.4% (n = 320,000); further: % of control where 0% means no effect; nearly all actives have a fitted effect of over 60% in size
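In 1536-well qHTS, Huh7 cells harboring an NPC1 promoter–luciferase construct received compound for 24 h; activation was quantified by luminescence following luciferase reagent addition.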
ELG1 FLuc counter: luciferase inhibition in cell-free luciferin readout for ELG1 hits | Potency, µM (series often up to 46.1 µM), for inactives: at the top dose activity change, negative = inhibition, hits mostly inhibitors | shares compounds with ELG1 DNA repair | actives 3% (n = 350) | cell-free firefly luciferase luminescence counter-screen, ViewLux; further: on the % scale 0 is the no-effect control and ±100 the full control effect
ELG1-Luc inh: confirmation of human ELG1-dependent DNA repair inhibitors | shares compounds with ELG1 DNA repair | HEK293T ELG1-luciferase levels, luminescence; cells co-treated with 5-fluorouridine | Potency, µM (titrated, usually from 46.1 µM), inactives show top-dose activity change, negative = inhibition, usual class: inhibitors | actives 68% (n = 670) | AID 624248; further: on the % scale 0 is the no-effect control and ±100 the full control effect; nearly all actives have a fitted effect of over 55% in size
Target sequence (Q96QE3 whole entry, looked up): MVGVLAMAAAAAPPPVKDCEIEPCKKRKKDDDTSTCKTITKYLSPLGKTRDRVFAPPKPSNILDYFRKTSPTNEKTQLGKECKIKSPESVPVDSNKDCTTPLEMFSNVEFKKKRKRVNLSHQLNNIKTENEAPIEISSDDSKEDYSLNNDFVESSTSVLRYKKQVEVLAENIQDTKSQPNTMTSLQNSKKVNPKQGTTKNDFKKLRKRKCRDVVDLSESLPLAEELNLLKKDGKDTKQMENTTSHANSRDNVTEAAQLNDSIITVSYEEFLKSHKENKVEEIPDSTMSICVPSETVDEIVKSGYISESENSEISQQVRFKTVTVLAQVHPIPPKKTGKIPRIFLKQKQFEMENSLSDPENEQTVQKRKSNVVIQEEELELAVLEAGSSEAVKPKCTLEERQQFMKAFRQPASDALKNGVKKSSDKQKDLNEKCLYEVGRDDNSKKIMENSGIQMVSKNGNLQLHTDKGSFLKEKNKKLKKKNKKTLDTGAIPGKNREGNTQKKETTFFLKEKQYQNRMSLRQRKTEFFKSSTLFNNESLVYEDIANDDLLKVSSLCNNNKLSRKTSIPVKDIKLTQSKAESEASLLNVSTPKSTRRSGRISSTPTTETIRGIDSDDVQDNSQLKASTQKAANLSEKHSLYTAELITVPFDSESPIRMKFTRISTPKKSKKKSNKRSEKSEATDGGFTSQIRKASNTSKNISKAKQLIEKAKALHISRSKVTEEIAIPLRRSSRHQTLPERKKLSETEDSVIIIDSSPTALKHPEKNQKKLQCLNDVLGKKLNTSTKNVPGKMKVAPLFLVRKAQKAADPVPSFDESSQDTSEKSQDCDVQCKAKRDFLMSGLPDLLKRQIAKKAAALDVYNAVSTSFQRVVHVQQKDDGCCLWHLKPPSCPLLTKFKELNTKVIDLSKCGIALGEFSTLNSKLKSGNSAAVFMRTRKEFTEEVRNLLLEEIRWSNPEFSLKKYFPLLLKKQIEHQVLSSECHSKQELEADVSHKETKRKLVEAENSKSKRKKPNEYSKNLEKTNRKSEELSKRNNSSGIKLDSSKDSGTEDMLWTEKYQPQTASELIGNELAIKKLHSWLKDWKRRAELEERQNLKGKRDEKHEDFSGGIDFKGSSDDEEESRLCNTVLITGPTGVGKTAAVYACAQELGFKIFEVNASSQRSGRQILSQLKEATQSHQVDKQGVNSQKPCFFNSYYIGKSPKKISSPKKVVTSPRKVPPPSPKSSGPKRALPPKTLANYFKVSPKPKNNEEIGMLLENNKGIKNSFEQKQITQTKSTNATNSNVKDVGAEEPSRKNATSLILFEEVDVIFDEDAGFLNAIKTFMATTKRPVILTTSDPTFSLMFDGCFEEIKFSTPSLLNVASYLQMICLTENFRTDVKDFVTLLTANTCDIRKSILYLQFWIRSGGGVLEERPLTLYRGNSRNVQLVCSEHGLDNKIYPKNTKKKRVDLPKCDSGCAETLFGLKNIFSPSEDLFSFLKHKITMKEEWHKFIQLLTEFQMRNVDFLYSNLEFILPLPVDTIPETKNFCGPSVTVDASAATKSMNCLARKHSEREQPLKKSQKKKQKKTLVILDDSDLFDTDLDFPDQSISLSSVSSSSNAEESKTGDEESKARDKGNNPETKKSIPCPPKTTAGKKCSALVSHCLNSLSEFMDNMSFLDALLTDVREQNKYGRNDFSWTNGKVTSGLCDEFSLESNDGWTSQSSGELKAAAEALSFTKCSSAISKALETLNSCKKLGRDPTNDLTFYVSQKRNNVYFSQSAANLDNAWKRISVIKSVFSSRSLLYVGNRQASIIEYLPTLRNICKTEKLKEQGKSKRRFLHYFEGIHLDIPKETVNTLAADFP
ELG1-Luc MMS: inhibits ELG1-dependent repair under MMS stimulation in HEK293T cells. actives 53% (n = 670). AID 624249. HEK293T luciferase-tagged ELG1 level, MMS stimulated. shares compounds with ELG1 DNA repair. Potency, µM (titrated, usually from 46.1 µM), without a hit: at the top dose activity change, negative = inhibition, hits mostly inhibitors; further: on the % scale 0 is the no-effect control and ±100 the full control effect; nearly all actives have a fitted effect of over 60% in size
ELG1 5FU viab: confirmation of ELG1 repair inhibitors: viability with 5FU | Potency, µM (top dose mostly 46.1 µM), inactives show at the highest dose activity change, negative = viability loss, usual class: cytotoxic | shares compounds with ELG1 DNA repair | cell viability with 5-FU, ELG1-dependent repair | 670 tested, under 10 active;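 further: ELG1-luc HEK293T cells cotreated with 5-fluorouridine at 10 µM final; viability measured 16 h after compound addition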
ELG1 MMS cell: confirmation of ELG1 repair inhibitors: viability with MMS | shares compounds with ELG1 DNA repair | Cell viability with MMS, ELG1-dependent DNA repair | Potency, µM (doses to about 46.1 µM), for inactives: top-dose activity change, negative = viability loss, hits mostly cytotoxic | actives 33% (n = 670) | AID 624251;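 further: ELG1-luc HEK293T cells co-treated with 10 µM MMS; viability read 16 h after compound addition; on the % scale 0 is the no-effect control and ±100 the full control effect; nearly all actives have a fitted effect of over 60% in size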
ELG1 unstim viab: unstimulated viability counter-screen for ELG1 repair hits; cell viability counter-screen, unstimulated, luminescence; AID 624252; shares compounds with ELG1 DNA repair; actives 8% (n = 900); Potency, µM (titrated, usually from 45.9 µM), for inactives: at the highest dose activity change, negative = loss of viability, usual class: cytotoxic;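 further: compound exposure lasted 16 hours before reading; on the % scale 0 is the no-effect control and ±100 the full control effect; nearly all actives have a fitted effect of over 55% in size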
FLuc biochem: firefly luciferase inhibition counter-screen; shares compounds with ELG1 DNA repair; AID 624253; purified firefly luciferase, luminescence counter-screen; Potency, µM (titrated, usually from 57.5 µM), inactives show at the highest dose activity, negative = inhibition, most hits filed as inhibitors; actives 10% (n = 350); further: on the % scale 0 is the no-effect control and ±100 the full control effect
The depositor's hits bear a star; ? = inconclusive; nt = no result shown. The call rests on the fitted dose curve; in most records, active means well fitted curve in the direction sought with a large enough effect; inconclusive means small, poorly fitted or top-dose-only effect, or another doubt; inactive means no such curve, though single readings can be large; an effect the other way counts as inactive or inconclusive. Potency means the concentration at half of the fitted maximal effect.

SMILES	ELG1 genotoxic	ELG1 DNA repair	SMN2 splice enh	FLuc counter	Rab9 prom act	NPC1 promoter act	ELG1-Luc inh	ELG1-Luc MMS	ELG1 5FU viab	ELG1 MMS cell	ELG1 unstim viab	others
CC(C)(C)NC(=O)C[C@H]1C[C@H](C(=O)N2CCCCC2)[C@@]2(CCc3ccccc3)c3[nH]c4ccc(Cl)cc4c3CCN2C1=O	-11%	-8%	nt	nt	nt	nt	nt	nt	nt	nt	nt
Nc1ncc([N+](=O)[O-])c(N2CCCCCC2)n1	-26%	2.3µM*	nt	1%	-2%	13%	4.4µM*	13µM*	-14%	-1%	-13%
CCCn1c(N2CCN(CC(=O)c3c(C)n(C)c4ccc(OC)cc34)CC2)nc2c1c(=O)[nH]c(=O)n2C	-1%	1.5µM*	1%	2%	-3%	0%	3.5µM*	?	?	-18%	?	ELG1 FLuc counter=-6%;FLuc biochem=-15%
CCOCc1nnc(NC(=O)C2c3ccccc3Oc3ccccc32)s1	-1%	?	-4%	-4%	2%	-1%	nt	nt	nt	nt	nt
O=C1NC[C@H](c2ccccc2)OC(=O)[C@@H](Cc2ccc(F)cc2)C/C=C\C[C@H]1CC(=O)N(CCO)Cc1ccccc1	-6%	2.6µM*	nt	nt	nt	nt	7.9µM*	13µM*	?	?	?
COc1ccc(S(=O)(=O)Nc2cccc3cccnc23)c([N+](=O)[O-])c1	nt	nt	nt	nt	nt	nt	nt	nt	nt	nt	?
COCCCNc1nc(N)c([N+](=O)[O-])c(Nc2cc(OC)ccc2OC)n1	?	1.8µM*	nt	-1%	-3%	-4%	1.1µM*	?	?	-2%	-7%
O=C(Nc1ccccc1)N1CCN(C(=O)c2nsc3ccccc23)CC1	nt	nt	nt	-6%	nt	nt	nt	nt	nt	nt	nt
COc1ccc(/C=N/NC(=O)Nc2cccc3nsnc23)cc1OC	1%	2.6µM*	-8%	-20%	-11%	3%	2.8µM*	22µM*	?	?	?
Nc1ccc2cccnc2c1	nt	nt	nt	nt	nt	nt	nt	nt	nt	nt	-9%
CCN1CCN(S(=O)(=O)c2cc(OCC(=O)NC3CCCCC3)c(C)cc2Cl)CC1	3%	?	nt	5%	-23%	-22%	-16%	3.1µM*	-11%	2.5µM*	?
COc1ccc(-c2cc(C(=O)N3CCOCC3)no2)cc1OC	?	?	21%	?	22%	?	nt	nt	nt	nt	nt
O=C1c2cccc(OCc3ccc(F)cc3)c2CCN1Cc1ccc(F)cc1	0%	4.1µM*	-79%	0%	-20%	-21%	13µM*	3.5µM*	-5%	3.1µM*	?
Cn1cc(S(=O)(=O)N2CCCC2)cc1C(=O)O	-1%	-5%	nt	nt	nt	nt	nt	nt	nt	nt	nt
C(=C\c1ccc2ccccc2n1)/c1cccnc1	nt	nt	nt	nt	nt	nt	nt	nt	nt	nt	?	ELG1 FLuc counter=-20%;FLuc biochem=0.29µM*
COc1cccc(C(=O)Nc2nnc(Cc3ccc(OC)c(OC)c3)s2)c1	-4%	-4%	nt	0%	-2%	-2%	nt	nt	nt	nt	nt
CCCN(CCC)c1ncnc2nc[nH]c12	-47%	1.6µM*	-9%	-1%	3%	2%	4.4µM*	?	-4%	10%	-4%
COc1ccccc1/C=C/c1nc2ccccc2o1	nt	nt	nt	nt	nt	nt	nt	nt	nt	nt	0%
CC(=NNC(=O)c1cccs1)c1ccc2c(c1)OCCO2	16µM*	?	nt	nt	nt	nt	nt	nt	nt	nt	?
CCn1c2ccccc2c2cc(NC(=O)CSc3nccc(=O)[nH]3)ccc21	-2%	-11%	23%	?	0%	1%	nt	nt	nt	nt	nt
Nc1ncnc2c1ncn2[C@@H]1O[C@H](CO)[C@H](O)[C@H]1O	nt	nt	3%	nt	nt	nt	nt	nt	nt	nt	nt
CCOc1ccccc1/C=C/C(=O)c1ccc(Cl)cc1	10%	?	-58%	?	11%	17%	nt	nt	nt	nt	nt
CCc1ccccc1N(C)C(=O)c1cn(-c2cccc(OC)c2)c(=O)c2ccccc12	nt	nt	nt	-1%	nt	nt	nt	nt	nt	nt	nt
Cc1ccc(CNC(=O)C2CCCN(S(=O)(=O)c3ccc4c(ccn4C)c3)C2)cc1 (configuration not stated)	nt	nt	nt	-2%	nt	nt	nt	nt	nt	nt	nt
O=C1CCc2cc(NS(=O)(=O)c3ccccc3)cc3c2N1CCC3	0%	?	nt	3%	0%	0%	nt	nt	nt	nt	6%	ELG1 FLuc counter=14%;FLuc biochem=0%
Cc1ccc(CNC(=O)Nc2cc(C(=O)NCc3cccc(F)c3)ccc2N2CCCC2)cc1	nt	nt	nt	6%	nt	nt	nt	nt	nt	nt	nt
